Assay results from the supplement of paper PMC9844399.
Where a name gives a salt, the structure may show the parent alone.

system: HeLa; assay: nuclear count per well, robust Z-score vs DMSO; higher = more cells (less toxicity); details: 10 µM; 6 h
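Also: Hoechst-stained nuclei counted by automated confocal imaging of four fields per well in 384-well plates, with the robust Z-score based on the per-plate DMSO median and robust SD.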

| Compound | nuclear count per well |
| --- | --- |
| CC(=O)Oc1ccc(C(c2ccc(OC(C)=O)cc2)c2ccccn2)cc1 [Bisacodyl] | -0.034 |
| CN1CCC(=C2c3ccccc3CC(=O)c3sccc32)CC1 | -0.95 |
| CC/C=C\C/C=C\C/C=C\CCCCCCCCCC(=O)O [Eicosatrienoic acid (20:3 n-3)] | 1.23 |
| CC(C)Nc1cccnc1N1CCN(C(=O)c2cc3cc(NS(C)(=O)=O)ccc3[nH]2)CC1 [Delavirdine Mesylate] | -0.582 |
| O=C1CN(/N=C/c2ccc(-c3ccc([N+](=O)[O-])cc3)o2)C(=O)N1 [Dantrolene] | 1.07 |
| Oc1cccc(-c2nc(N3CCOCC3)c3oc4ncccc4c3n2)c1 [PI 103 hydrochloride] | 1.63 |
| CC(=O)OCC(CCn1cnc2cnc(N)nc21)COC(C)=O [Famciclovir] | -1.28 |
| CC(CN1c2ccccc2Sc2ccccc21)N(C)C (configuration not stated) | 0.444 |
| CCCCC/C=C\C[C@H](O)/C=C/C=C\C/C=C\CCCC(=O)O | 0.23 |
| O=C1N=C(O)CN1N=Cc1ccc(-c2ccc([N+](=O)[O-])cc2)o1 | 0.912 |
| NC(=O)c1cnccn1 [Pyrazinamide] | 0.289 |
| CCCc1nc(C)c2c(=O)nc(-c3cc(S(=O)(=O)N4CCN(CC)CC4)ccc3OCC)[nH]n12 [Vardenafil] | -0.564 |
| C[C@H]1CC[C@@]2(OC1)O[C@H]1C[C@H]3[C@@H]4CC[C@@H]5C[C@@H](O[C@@H]6O[C@H](CO)[C@H](O)[C@H](O)[C@H]6O[C@@H]6O[C@H](CO)[C@@H](O)[C@H](O)[C@H]6O)CC[C@]5(C)[C@H]4CC[C@]3(C)[C@H]1[C@@H]2C [Timosaponin A-III] | 0.239 |
| C1CCC(C(CC2CCCCN2)C2CCCCC2)CC1 (racemic) [rac Perhexiline Maleate] | -0.437 |
| CC1(C)S[C@@H]2[C@H](NC(=O)[C@H](N)c3ccccc3)C(=O)N2[C@H]1C(=O)O [Ampicillin Trihydrate] | 0.682 |
| COc1ccc(C2CNC(=O)C2)cc1OC1CCCC1 (configuration not stated) [Rolipram] | 0.245 |
| Nc1ccc(S(=O)(=O)c2ccc(N)cc2)cc1 [Dapsone] | 1.25 |
| O=C1CCc2cc(OCCCCc3nnnn3C3CCCCC3)ccc2N1 [Cilostazol] | 0.162 |
| NNC(=O)c1ccncc1 [Isoniazid] | -0.0369 |
| Nc1nc(=O)[nH]cc1F [Flucytosine] | 0.644 |
| Cc1cccc(Nc2cc(Cl)nc(SCC(=O)O)n2)c1C | -0.718 |
| CC1(C)C[C@@H]1C(=O)N/C(=C\CCCCSC[C@H](N)C(=O)O)C(=O)O | 0.617 |
| CC(C)[C@H]1CC[C@H](C(=O)N[C@H](Cc2ccccc2)C(=O)O)CC1 [Nateglinide] | -0.477 |
| C[C@@H]1[C@H](O)[C@@H](C)/C=C/C=C/C=C/C=C/C=C/C=C/C=C/[C@H](O[C@@H]2O[C@H](C)[C@@H](O)[C@H](N)[C@@H]2O)C[C@@H]2O[C@](O)(C[C@@H](O)C[C@@H](O)[C@H](O)CC[C@@H](O)C[C@@H](O)CC(=O)O[C@H]1C)C[C@H](O)[C@H]2C(=O)O [Amphotericin B] | 0.998 |
| CC(=O)OCC(=O)[C@@]1(O)CC[C@H]2[C@@H]3CCC4=CC(=O)CC[C@]4(C)[C@H]3[C@@H](O)C[C@@]21C [Hydrocortisone Acetate] | 1.42 |
| CC(=O)OCC(=O)[C@@]1(O)CC[C@H]2[C@@H]3CCC4=CC(=O)CC[C@]4(C)[C@@]3(F)[C@@H](O)C[C@@]21C [Fludrocortisone Acetate] | 1.2 |
| CN1CCC(=C2c3ccccc3C=Cc3ccccc32)CC1 [Cyproheptadine hydrochloride sesquihydrate] | 1.34 |
